# Compound activity (PubChem)
# ELG1 DNA repair: blocks ELG1-dependent DNA repair in HEK293T cells; HEK293T ELG1-luciferase reporter, luminescence, 16 h; DNA damage induced by 5-fluorouridine; Potency, µM (titrated, usually from 46.1 µM), inactives show at the highest dose activity change, negative = inhibition, actives largely listed as inhibitors; 330,000 tested, 2.3% active; AID 504467; further: potency means the concentration at half of the fitted maximal effect; nearly all actives have a fitted effect of over 55% in size
#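 HEK293T cells expressing luciferase-tagged ELG1 (2,000/well) received 5-Fluorouridine plus compound or DMSO for 16 hr at 37 °C. Luciferase was read by ONE-Glo luminescence after 30 min at room temperature.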
# TDP1 cell CPT: growth inhibition of DT40 Tdp1-/-;hTDP1 cells with camptothecin (screen for TDP1 inhibitors); chicken DT40 Tdp1-/-;hTDP1 cells + 20 nM CPT, ATP luminescence, 48 h; Potency, µM (doses to about 46.2 µM), for the others: at the top dose activity change, negative = growth inhibition, usual class: inhibitors; 420,000 tested, 12% active; further: potency means the concentration at half of the fitted maximal effect; nearly all actives have a fitted effect of over 55% in size
#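 Cell growth measured by CellTiter-Glo luminescence after a minimum 48 h, 37 C compound exposure with 20 nM CPT in Tdp1-knockout DT40 cells stably expressing hTDP1, seeded 400/well; qHTS titration format.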
# HT1080NT lethal: kills 2HG-producing HT-1080-NT fibrosarcoma cells; HT-1080-NT fibrosarcoma viability, CellTiter-Glo ATP luminescence, 48 h; Potency, µM (series often up to 46.1 µM), inactives show at the highest dose activity, negative = less viability, actives largely listed as cytotoxic; 360,000 tested, 1.6% active;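 further: NT is the 2HG producing partner of a matched IDH1 knockdown line; potency means the concentration at half of the fitted maximal effect; 0% = DMSO-treated cells and -100% = media-only wells without cells; nearly all actives have a fitted effect of over 55% in size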
#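 HT-1080-NT; 750 cells/well; 5% FBS RPMI; 48 h compound, 37 degrees C; CellTiter-Glo luminescence; curve fitting and curve-class assignment.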
# TDP1 cell noCPT: qHTS for Inhibitors of human tyrosyl-DNA phosphodiesterase 1 (TDP1): qHTS in cells in absence of CPT; DT40 Tdp1-/- hTDP1 cells, no CPT, ATP luminescence, 48 h; Potency, µM (titrated, usually from 46.2 µM), for inactives: at the highest dose activity change, negative = growth inhibition, actives largely listed as inhibitors; 420,000 tested, 15% active; AID 686978, 2013; further: potency means the concentration at half of the fitted maximal effect; nearly all actives have a fitted effect of over 55% in size
#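 DT40 Tdp1-/-;hTDP1 cells, no CPT (DMSO vehicle only), 400 cells/well; compounds pin-transferred; ≥48 hr, 37 °C; CellTiter-Glo 30 min RT dark, luminescence read.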
# IL1B secr inh: inhibitors of inflammasome signaling (IL-1 beta secretion); THP-1 LPS/ATP IL-1B secretion, AlphaLISA, 16 h; stronger effect = lower value; activity change, % at 57.5 µM; 360,000 tested, 4.7% active; AID 743279; in the data active means activity change below about -50%; inconclusive means mostly about -30% to -49%
#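 Secreted IL-1B measured by AlphaLISA bead assay after 16 h compound exposure of THP-1 cells; compounds (final up to 57.5 uM) added 1 h before LPS (250 ng/mL) and ATP (1.25 mM) stimulation; lower signal means less secretion.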
# HT1080 IDH1KD tx: kills HT-1080 cells with IDH1 knockdown. HT-1080 IDH1 knockdown viability, ATP luminescence, 48 h. Potency, µM (series often up to 46.1 µM), for the others: at the top dose activity, negative = toxicity, most hits filed as cytotoxic. 360,000 tested, 2% active;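 further: potency means the concentration at half of the fitted maximal effect; 0% = DMSO wells and -100% = cell-free medium wells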
#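 % activity derives from luminescence (CellTiter-Glo), normalised to DMSO and no-cell wells. HT-1080-IDH1KD cells, 750/well, had 48 h compound exposure at 37 °C.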
# * hit, by the source's call; i = inactive; ? = inconclusive; · = no result given; ! = not confirmed by another sample. The list is not random: actives were taken first. Their share in the collection is about 19%. Unless noted, the call rests on the fitted dose curve; in most records, active means well fitted curve in the direction sought with a large enough effect; inconclusive means small, poorly fitted or top-dose-only effect, or another doubt; inactive means no such curve, though single readings can be large; an effect the other way counts as inactive or inconclusive. Unless noted, on the % scale 0 is the no-effect control and ±100 the full control effect.
SMILES,ELG1 DNA repair,TDP1 cell CPT,HT1080NT lethal,TDP1 cell noCPT,IL1B secr inh,HT1080 IDH1KD tx
CCN(CC)C(=O)c1cccc(-c2csc(C(C)(O)c3ccccc3)n2)c1 (centres undefined),·,?,?,?,4,-2%
COc1cc2c(cc1O)[C@@H]1Cc3ccc(OC)c(O)c3CN1CC2,?,4.6µM*,2.6µM*,4.1µM*,19,2.6µM*
Cc1ccc(-c2nn(C)c(=O)c3ccccc23)cc1CNC(=O)/C=C/c1ccccc1,16µM*,-24%,-7%,?,-20,-20%
COCc1cc(C)c(C#N)c(=S)[nH]1,9%,1.2µM*,12%,0.82µM*,36,12%
Cc1cc(OCC(=O)N2CCC(C(=O)O)(c3ccccc3)CC2)c2c(C)cc(=O)oc2c1,-5%,-11%,0%,21%,2,-1%
CN1CCC[C@@H]1c1cccnc1,·,1%,·,-5%,·,·
O=c1[nH]c(=O)n(-c2ccccc2F)c(O)c1/C=C1\C=Nc2ccccc21,3%,16µM*,-24%,21µM*,46,-15%
C/C(=N\NC(N)=S)C12CC3CC(CC(C3)C1)C2,?,23µM*,5µM*,15µM*,?,6.3µM*
O=C(NCc1ccccc1)N1CCc2c(sc3c2CCCC3)C1c1ccccc1 (centres undefined),·,?,·,16µM*,·,·
Cc1ccc(-n2c(=O)[nH]c3ccccc3c2=O)cc1[N+](=O)[O-],·,?,16%,-27%,0,28%
O=C(NCc1ccccc1)Oc1cccc(Cl)c1,?,?,-10%,16µM*,0,-3%
CCCCCCCCCC[N+](C)(C)CCCCCCCCCC,·,1.3µM*,·,0.94µM*,·,·
C#C[C@]1(O)CC[C@H]2[C@@H]3CCC4=CC(=O)CC[C@]4(C)[C@H]3CC[C@@]21C,11%,-23%,20%,-11%,3,2%
C[C@]12CC[C@@H]3c4ccc(OC(=O)N(CCCl)CCCl)cc4CC[C@H]3[C@@H]1CC[C@@H]2OP(=O)(O)O,·,3%,·,-3%,·,·
Cc1cc(/C=C2\C(=O)NC(=O)N(c3ccc(F)cc3)C2=O)c(C)n1-c1cccc(C(=O)O)c1,5%,6%,3%,12%,3,6%
CCOC(=O)c1cccc(NC2c3ccccc3C(=O)N2Cc2ccco2)c1 (centres undefined),?,12µM*,-12%,6.5µM*,0,-11%
Fc1cccc(C2NCc3ccccc3-n3cccc32)c1 (centres undefined),-8%,?,-10%,-23%,-12,-24%
Cc1c(N=Cc2c(O)n(Cc3ccco3)c(=O)[nH]c2=O)c(=O)n(-c2ccccc2)n1C,6%,-8%,12%,2%,7,11%
CC(CCN1CC1)=NNC(=O)Nc1cccc2ccccc12,·,7.3µM*,5%,8.2µM*,0,3%
CCOC(=O)c1ccc(S(=O)(=O)n2c(=O)oc3ccccc32)cc1,-13%,?,5%,-22%,69,2%
Cc1c(N=Nc2c(O)n(Cc3ccccc3)c(=O)[nH]c2=O)c(=O)n(-c2ccccc2)n1C,?,16µM*,-14%,12µM*,21,?
Clc1cccc(N2CCNCC2)c1Cl,27%,-16%,-22%,?,20,-18%
COC(=O)C1=C(c2c(C)noc2C)C[C@@H]2CC[C@H]1N2C(=O)N1CCC(O)(c2ccc(Cl)cc2)CC1,?,?,4%,21µM*,-5,4%
COC(=O)[C@]1(C)C[C@H]1[C@H](NP(=O)(c1ccccc1)c1ccccc1)c1ccccc1,-10%,?,-3%,?,3,5%
CCn1c(N)c(C(=O)NC)sc1=S,-6%,18µM*,15%,16µM*,-20,18%
SMILES,ELG1 DNA repair,TDP1 cell CPT,HT1080NT lethal,TDP1 cell noCPT,IL1B secr inh,HT1080 IDH1KD tx
CCCCC(=O)OCC(=O)[C@]1(O)Cc2c(O)c3c(c(O)c2[C@@H](O[C@H]2C[C@H](NC(=O)C(F)(F)F)[C@H](O)[C@H](C)O2)C1)C(=O)c1c(OC)cccc1C3=O,·,1.5µM*,·,1.3µM*,·,·
CC(C)(C)NC(=O)NC(=O)CN1CC=C(c2ccccc2)CC1,-7%,16µM*,-3%,13µM*,-5,-2%
Cc1cc(C)cc(N2C(=O)NC(=O)/C(=C\C=C\c3ccco3)C2=O)c1,?,5.2µM*,?,5.8µM*,-86*,?
CNC(C)Cc1ccccc1OC (centres undefined),·,-4%,·,-2%,·,·
COC(=O)C1=C(c2ccc(Cl)c(C(F)(F)F)c2)C[C@@H]2CC[C@H]1N2C(=O)N1CCOCC1,-13%,6.5µM*,0%,4.6µM*,-1,-6%
CCC(NC(=O)OC(C)(C)C)C(=O)Oc1cc(C)cc2oc(=O)c3c(c12)CCC3 (centres undefined),-16%,21µM*,14%,12µM*,26,16%
CCOC(=O)C1(CCc2ccccc2)CCN(C2CCSCC2)CC1,6%,8.2µM*,0%,6.5µM*,-18,11%
O=C(CCc1ccccc1)N1Cc2cc(N3CCCCC3)ccc2-n2nncc2C1,·,?,-1%,?,-30,4%
O=C(c1ccc2c3c(cccc13)CC2)C1CCCN(CC2CC2)C1 (centres undefined),17%,18µM*,?,23µM*,-117*,16µM*
O=C(COc1ccc2ccccc2c1)N1CCN(C2CCN(Cc3ccccc3)CC2)CC1,-29%,16µM*,-23%,?,-19,-2%
OC(O)C(Cl)(Cl)Cl,·,-1%,·,-1%,·,·
Cc1ncc(CNC(=O)N(CCCl)N=O)c(N)n1,-3%,21µM*!,-8%,?,3,14%
